Data: PubChem BioAssay AID1159580 (chemical genetic matrix, 2015)
Hit rate of the full screen: of about 5,500 compounds, about 2,000 (36%) were called active. About 18% were inconclusive and are not listed. Cut-off read from the data, not from the text of the source: active = normalized growth mostly below about 0.91 (no sharp cut-off); inconclusive = no clear call, values can overlap the other calls; inactive = mostly above about 0.92. The list shows a part of the results.

Experiment: chemical genetic growth profiling, strain panel (AID 1159580);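 note: tested at 20 µM; growth read once vehicle control cultures reached saturation at 30 °C; 1 = growth at the plate median or of vehicle wells; lower values mean less growth of the strain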
Conditions: growth OD

Measured: normalized growth

COc1ccc2c(c1)OC1(O)COc3cc(OC)c(OC)cc3C1=C2 (configuration not stated)
active: S. cerevisiae deletion strains, locus YNL307C, strain MCK1, hits give low values 0.848
inactive: S. cerevisiae deletion strains, locus YJR075W, strain HOC1, hits give low values 0.956 | S. cerevisiae deletion strains, locus YKL009W, strain mrt4, hits give low values 0.965 | S. cerevisiae deletion strains, locus YKL068W, hits give low values 0.99 | S. cerevisiae deletion strains, locus YKL085W, strain MDH1 (second series), hits give low values 0.98 | S. cerevisiae deletion strains, locus YKL085W, strain MDH1, hits give low values 0.98 | S. cerevisiae deletion strains, locus YKL160W, strain elf1, hits give low values 1 | S. cerevisiae deletion strains, locus YKL190W, strain CNB1, hits give low values 1.01 | S. cerevisiae deletion strains, locus YKR001C, strain vps1, hits give low values 0.949 | S. cerevisiae deletion strains, locus YKR026C, strain gcn3, hits give low values 0.974 | S. cerevisiae deletion strains, locus YKR091W, strain srl3, hits give low values 0.979 | S. cerevisiae deletion strains, locus YLL001W, strain dnm1, hits give low values 0.944 | S. cerevisiae deletion strains, locus YLL026W, hits give low values 0.985 | S. cerevisiae deletion strains, locus YLL041C, strain sdh2, hits give low values 0.987 | S. cerevisiae deletion strains, locus YLR027C, strain aat2, hits give low values 0.985 | S. cerevisiae deletion strains, locus YLR039C, strain RIC1, hits give low values 0.974 | S. cerevisiae deletion strains, locus YLR058C, strain SHM2, hits give low values 1 | S. cerevisiae deletion strains, locus YLR102C, strain apc9, hits give low values 0.99 | S. cerevisiae deletion strains, locus YLR113W, strain HOG1, hits give low values 0.939 | S. cerevisiae deletion strains, locus YLR221C, strain rsa3, hits give low values 0.96 | S. cerevisiae deletion strains, locus YLR258W, strain gsy2, hits give low values 0.986 | S. cerevisiae deletion strains, locus YLR262C, strain YPT6 (second series), hits give low values 0.926 | S. cerevisiae deletion strains, locus YLR262C, strain YPT6, hits give low values 0.961 | S. cerevisiae deletion strains, locus YLR268W, strain sec22, hits give low values 0.96 | S. cerevisiae deletion strains, locus YLR320W, strain mms22, hits give low values 0.925 | S. cerevisiae deletion strains, locus YLR330W, strain CHS5, hits give low values 0.997 | S. cerevisiae deletion strains, locus YLR342W, strain FKS1 (second series), hits give low values 0.91 | S. cerevisiae deletion strains, locus YLR342W, strain FKS1, hits give low values 0.976 | S. cerevisiae deletion strains, locus YLR357W, strain rsc2, hits give low values 0.983 | S. cerevisiae deletion strains, locus YLR370C, strain arc18, hits give low values 0.985 | S. cerevisiae deletion strains, locus YLR371W, strain rom2, hits give low values 0.99 | S. cerevisiae deletion strains, locus YLR384C, strain iki3, hits give low values 0.985 | S. cerevisiae deletion strains, locus YLR418C, strain cdc73, hits give low values 0.955 | S. cerevisiae deletion strains, locus YML016C, strain PPZ1, hits give low values 1.01 | S. cerevisiae deletion strains, locus YML032C, strain rad52, hits give low values 0.957 | S. cerevisiae deletion strains, locus YML120C, strain ndi1, hits give low values 0.989 | S. cerevisiae deletion strains, locus YML124C, strain tub3, hits give low values 0.986 | S. cerevisiae deletion strains, locus YMR058W, strain fet3, hits give low values 0.978 | S. cerevisiae deletion strains, locus YMR078C, strain ctf18, hits give low values 0.98 | S. cerevisiae deletion strains, locus YMR125W, strain sto1, hits give low values 0.985 | S. cerevisiae deletion strains, locus YMR129W, hits give low values 0.977 | S. cerevisiae deletion strains, locus YMR205C, strain PFK2, hits give low values 0.954 | S. cerevisiae deletion strains, locus YMR223W, strain ubp8, hits give low values 0.951 | S. cerevisiae deletion strains, locus YMR231W, strain pep5, hits give low values 0.983 | S. cerevisiae deletion strains, locus YMR263W, strain SAP30, hits give low values 1.01 | S. cerevisiae deletion strains, locus YMR307W, strain GAS1, hits give low values 0.984 | S. cerevisiae deletion strains, locus YNL067W, strain RPL9B, hits give low values 0.998 | S. cerevisiae deletion strains, locus YNL071W, strain lat1, hits give low values 0.945 | S. cerevisiae deletion strains, locus YNL128W, strain TEP1, hits give low values 1.02 | S. cerevisiae deletion strains, locus YNL153C, strain GIM3, hits give low values 1.03 | S. cerevisiae deletion strains, locus YNL183C, strain NPR1, hits give low values 0.892 | S. cerevisiae deletion strains, locus YNL209W, strain ssb2, hits give low values 0.993 | S. cerevisiae deletion strains, locus YNL233W, strain BNI4, hits give low values 0.971 | S. cerevisiae deletion strains, locus YNL248C, strain rpa49, hits give low values 0.996 | S. cerevisiae deletion strains, locus YNL250W, strain rad50, hits give low values 0.998 | S. cerevisiae deletion strains, locus YNL271C, strain bni1, hits give low values 0.98 | S. cerevisiae deletion strains, locus YNL298W, strain CLA4, hits give low values 0.98 | S. cerevisiae deletion strains, locus YNL322C, strain KRE1 (second series), hits give low values 0.991 | S. cerevisiae deletion strains, locus YNL322C, strain KRE1, hits give low values 1 | S. cerevisiae deletion strains, locus YNR049C, strain mso1, hits give low values 0.992 | S. cerevisiae deletion strains, locus YNR052C, strain pop2, hits give low values 0.98 | S. cerevisiae deletion strains, locus YOL006C, strain TOP1, hits give low values 0.945 | S. cerevisiae deletion strains, locus YOL012C, strain htz1 0.969 | S. cerevisiae deletion strains, locus YOL147C, strain pex11, hits give low values 0.986 | S. cerevisiae deletion strains, locus YOR001W, strain rrp6, hits give low values 0.915 | S. cerevisiae deletion strains, locus YOR061W, strain CKA2, hits give low values 1.01 | S. cerevisiae deletion strains, locus YOR069W, strain VPS5, hits give low values 1.01 | S. cerevisiae deletion strains, locus YOR070C, strain gyp1, hits give low values 0.985 | S. cerevisiae deletion strains, locus YOR080W, strain dia2, hits give low values 0.97 | S. cerevisiae deletion strains, locus YOR083W, strain WHI5, hits give low values 0.982 | S. cerevisiae deletion strains, locus YOR106W, strain vam3, hits give low values 0.995 | S. cerevisiae deletion strains, locus YOR136W, strain idh2, hits give low values 0.975 | S. cerevisiae deletion strains, locus YOR144C, strain elg1, hits give low values 0.987 | S. cerevisiae deletion strains, locus YOR184W, strain ser1, hits give low values 0.899 | S. cerevisiae deletion strains, locus YOR231W, strain MKK1, hits give low values 0.92 | S. cerevisiae deletion strains, locus YOR265W, strain rbl2, hits give low values 0.982 | S. cerevisiae deletion strains, locus YOR270C, strain vph1, hits give low values 0.904 | S. cerevisiae deletion strains, locus YOR290C, strain snf2, hits give low values 0.998 | S. cerevisiae deletion strains, locus YOR316C, strain cot1, hits give low values 0.996 | S. cerevisiae deletion strains, locus YPL051W, strain arl3, hits give low values 0.949 | S. cerevisiae deletion strains, locus YPL055C, strain LGE1, hits give low values 1.02 | S. cerevisiae deletion strains, locus YPL078C, strain atp4, hits give low values 0.999 | S. cerevisiae deletion strains, locus YPL106C, strain sse1, hits give low values 0.991 | S. cerevisiae deletion strains, locus YPL240C, strain hsp82, hits give low values 0.988 | S. cerevisiae deletion strains, locus YPL241C, strain CIN2, hits give low values 1 | S. cerevisiae deletion strains, locus YPL256C, strain CLN2, hits give low values 0.902 | S. cerevisiae deletion strains, locus YPR119W, strain clb2, hits give low values 0.983 | S. cerevisiae deletion strains, locus YPR141C, strain kar3, hits give low values 0.994 | S. cerevisiae deletion strains, locus YPR163C, strain tif3, hits give low values 0.983 | S. cerevisiae deletion strains, locus YPR167C, strain met16, hits give low values 0.984 | S. cerevisiae deletion strains, strain wtn01, hits give low values 0.981 | S. cerevisiae strains, strain wild type, hits give low values 0.987
